This note sets out measurements from article PMC7819943, “Rice protein-binding microarrays: a tool to detect cis-acting elements near promoter regions in rice”.

In all, about 68,000 sequences were measured (“fluorescence intensity (a.u.)”: median about 9,100, highest 2% from about 16,000 on). Many of the other results were omitted from the sample, so the highest values are more common in it than they were.

OsWRKY34, sequence (Q0JBA9 entry or part of it): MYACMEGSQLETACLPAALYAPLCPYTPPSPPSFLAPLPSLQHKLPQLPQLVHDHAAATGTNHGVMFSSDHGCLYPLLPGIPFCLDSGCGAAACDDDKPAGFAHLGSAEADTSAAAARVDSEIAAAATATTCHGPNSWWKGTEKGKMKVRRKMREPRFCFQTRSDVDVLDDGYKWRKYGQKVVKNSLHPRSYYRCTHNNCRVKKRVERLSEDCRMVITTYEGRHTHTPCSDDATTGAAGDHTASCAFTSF

For this test, the target named is OsWRKY34 (Oryza sativa, UniProt Q0JBA9 1-250). Nature of the test: protein-binding microarray (RPBM); PBS, 2% BSA, 51.3 ng/ul salmon testes DNA, 50 uM zinc acetate, 200 nM TF, 25 C, 1 h; high values mean tight binding. The note with it: protein: recombinant; tags: N-terminal polyhistidine and DsRed monomer fusion (pET32a); label: CyDye5-dUTP incorporated in the synthesized complementary strand; 3' TTTTT single-stranded linker to array surface; dsDNA, one strand shown. Summed up:
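An Axon 4000B scanner gave the binding signal as per-feature fluorescence intensity in arbitrary units. This followed washing of a custom Agilent array that had been incubated for 1 h at 25 °C with 200 nM protein in PBS, 2% BSA, salmon testes DNA and 50 µM zinc acetate. The proteins were transcription factors fused at the N-terminus to polyhistidine and DsRed, expressed in E. coli BL21-CodonPlus and purified on Ni–NTA.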
For “CCGGCAAAAGTCTCTCCATCTTGTCATCGTCTTCTCCAGCCGGAGTCACCTAGTGCAG”, the binding signal was 8410 fluorescence intensity (a.u.).

Consider “CGTTCGCATCCACCACCAGTGCTCCGCCTGCCAGATCCATCGGAGTCACCTAGTGCAG”, for which the binding signal is 9140 fluorescence intensity (a.u.). Turning to “GCTATGAGATTTATATATTTTTTTGTCCTGGGCTTCTTTTCGGAGTCACCTAGTGCAG”, the binding signal is 9510 fluorescence intensity (a.u.).

Regarding “GAACGGTCAAACATGTGCTAAAAAGTCAACGGTGTCAAACCGGAGTCACCTAGTGCAG”, the binding signal was 10100 fluorescence intensity (a.u.). The figure for “CCAAGGGTGGGGCCTCTCGTCGTCTCGTCTCCTCTCGTCTCGGAGTCACCTAGTGCAG” is 20400 fluorescence intensity (a.u.); for “GAGGGTGGGTGCTTGCTGGCCAGACATTAAAACAATGTGTCGGAGTCACCTAGTGCAG” it is 9670 fluorescence intensity (a.u.). In the case of “AGGCGAGCGAGGCGGGTGGGCGGGGAGCGAACCAACGACGCGGAGTCACCTAGTGCAG”, the binding signal is 8840 fluorescence intensity (a.u.). In the case of “CGGCCGTCCGCCATCTGCAAAAGGTGTTTTTTCACATGCCCGGAGTCACCTAGTGCAG”, the binding signal is 8560 fluorescence intensity (a.u.).

As for “CTGTAGTGTTGCTTGGTTTCTCTTTTTTGCCTCTTCACGGCGGAGTCACCTAGTGCAG”, the binding signal is 13200 fluorescence intensity (a.u.). The figure for “ACTCCTACAGTAGTGACTTGAGTAGCGCTTCTTTTTTCCACGGAGTCACCTAGTGCAG” is 9440 fluorescence intensity (a.u.). With “TGGGATGTATTTGAGTTGTGATGCATTTCTTTTAGGATTTCGGAGTCACCTAGTGCAG”, the binding signal is 8310 fluorescence intensity (a.u.). The figure for “TGGAGCTGGTTTTTGGGTGGTGTTTTCTCTGTGATCGTGGCGGAGTCACCTAGTGCAG” is 9760 fluorescence intensity (a.u.); for “TGTCTTAATTTCGTGGAAGGCCATAGCGGAGAGATCAAAACGGAGTCACCTAGTGCAG” it is 17400 fluorescence intensity (a.u.). Under “TTTCTTGGCTGGTTTGGTTGTGGATTGGATTGGATTGGGTCGGAGTCACCTAGTGCAG” stands 16100 fluorescence intensity (a.u.); under “TGAGTTTGTTTGCTGGGTTGGTTCGTGCGTTTTCTTGGATCGGAGTCACCTAGTGCAG”, 18800 fluorescence intensity (a.u.). Under “CATCTCCGCCGGCCGCCGTCCTCGCCATCTTCGCCGTCCTCGGAGTCACCTAGTGCAG” stands 12600 fluorescence intensity (a.u.); under “AGATGAGAGGTTTGGTTGGTTGGATGGTGGGGAGCGCCCGCGGAGTCACCTAGTGCAG”, 10400 fluorescence intensity (a.u.). On to “TCGCCTATCTCTCTATCTCTTTCGCCACCGCTTGCCTCTCCGGAGTCACCTAGTGCAG”, for which the binding signal is 9030 fluorescence intensity (a.u.). Under “TCTGTATGGTCTACTTGTTTGATTGATTGATAATTTTACACGGAGTCACCTAGTGCAG” stands 9240 fluorescence intensity (a.u.). Regarding “GTATCGCCAAGGAGGAGAGGGGAGAGGGGTGGAAGAGGAACGGAGTCACCTAGTGCAG”, the binding signal was 11900 fluorescence intensity (a.u.).

Regarding “CGCCATCACTGCCAAGCTCGCCGGCTACATCGCCCGCGCCCGGAGTCACCTAGTGCAG”, the binding signal was 8040 fluorescence intensity (a.u.). Under “GTCGTTCGCTCTTTTATCCTTTTCGGACAATTTCACTTTCCGGAGTCACCTAGTGCAG” stands 19200 fluorescence intensity (a.u.); under “GGGGATCGGAGGGTGGGGATACGCATGGTGGATGGTAGTGCGGAGTCACCTAGTGCAG”, 12600 fluorescence intensity (a.u.). The figure for “GGAGGCATGATGGCGGCATGGTGGAGGGTGGGGTGACGTGCGGAGTCACCTAGTGCAG” is 12000 fluorescence intensity (a.u.); for “CTTCCCTAAATGTTTGACGCCGTTGACTTTTCTAAACATGCGGAGTCACCTAGTGCAG” it is 18600 fluorescence intensity (a.u.). The figure for “CTCCCTCCTTTTCTAAATGTTTGACACCATTGACTTTTTTCGGAGTCACCTAGTGCAG” is 8470 fluorescence intensity (a.u.).

Take “CTCTCTTTCTCTTCCATTTCTTGAAACTTGTATGGAGGTTCGGAGTCACCTAGTGCAG”: the binding signal is 9410 fluorescence intensity (a.u.).

“TGGCTCTCTCGCTCCTATGTGGCTATGTCTGTCTACCTAACGGAGTCACCTAGTGCAG”: the binding signal was 10800 fluorescence intensity (a.u.).

For “CATCATACAGTAACAGCACAAGCACACACTACACGCACTCCGGAGTCACCTAGTGCAG”, the binding signal was 8640 fluorescence intensity (a.u.). As for “CGCTTTCCTCTCCGGCAACGACCTCGCAGCTGTGGCCACCCGGAGTCACCTAGTGCAG”, the binding signal is 18600 fluorescence intensity (a.u.). The figure for “TCTGTTGTGCTCTTTCGTGTGATAGATCGATTTTTTGATTCGGAGTCACCTAGTGCAG” is 10600 fluorescence intensity (a.u.); for “ATTTGTTGTTTCATTTGTATTGTTTTGTGTTGGTTTATGTCGGAGTCACCTAGTGCAG” it is 8940 fluorescence intensity (a.u.).

For the sequence “TTTTCGTCTATTTTATTACTGTTGCTTGCCTACAATTCTCCGGAGTCACCTAGTGCAG”, the binding signal is 13500 fluorescence intensity (a.u.). Under “CGTCTCGTTTCTCATCTCAAAATTTCGCGCCTCGTCGCCGCGGAGTCACCTAGTGCAG” stands 8640 fluorescence intensity (a.u.); under “GGCAATGCTTCACCGTCGCTTGCACCCCTTTCTCATGTGTCGGAGTCACCTAGTGCAG”, 9790 fluorescence intensity (a.u.). Under “GTGCGTGTAAACTTTTTTGGGGTTGTTTTGGGCGGTTACTCGGAGTCACCTAGTGCAG” stands 18200 fluorescence intensity (a.u.); under “GTCTACATGAACCATTCCAAATGACTTTTATAGGATTTCACGGAGTCACCTAGTGCAG”, 8340 fluorescence intensity (a.u.). Under “GTACTACTCCAAATCGTGTTCCACATTTCTATTTTGCACACGGAGTCACCTAGTGCAG” stands 10200 fluorescence intensity (a.u.); under “GCGGCGGGGTTCCTATCCATGGTTTTTTCGGGCTTGTCCACGGAGTCACCTAGTGCAG”, 18900 fluorescence intensity (a.u.); under “TTATCTAGATTCGTATTACTAGGATGTGTCTCGTTCAACCCGGAGTCACCTAGTGCAG”, 8780 fluorescence intensity (a.u.). As to “CTGGATTGATTGGGAGTGTTGGGTTTCGGGCTAGATCTGGCGGAGTCACCTAGTGCAG”, the binding signal was 9850 fluorescence intensity (a.u.).

In the case of “TCCCAGCAAATGCAACGCTCGTACTCCTCGCATCAACAGCCGGAGTCACCTAGTGCAG”, the binding signal is 8210 fluorescence intensity (a.u.).
